From PubChem BioAssay AID1159580 (chemical genetic matrix, 2015)
About 2,000 (36%) of roughly 5,500 compounds were called active. Not shown: some 18% with an inconclusive outcome. No stated cut-off is given here; in the data, active means normalized growth mostly below about 0.91 (no sharp cut-off); inconclusive means no clear call, values can overlap the other calls; inactive means mostly above about 0.92. The list shows a part of the results.

Assay: chemical genetic growth profiling, strain panel (AID 1159580);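 further: tested at 20 µM; growth read once vehicle control cultures reached saturation at 30 °C; 1 = growth at the plate median or of vehicle wells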
Details: growth OD

Measured: normalized growth

CNC(Cc1c[nH]c2ccccc12)C(=O)O (centres undefined)
inactive: S. cerevisiae deletion strains, locus YJR066W, strain TOR1, stronger effect = lower value 0.932 | S. cerevisiae deletion strains, locus YKL009W, strain mrt4, stronger effect = lower value 0.99 | S. cerevisiae deletion strains, locus YKL068W, stronger effect = lower value 0.992 | S. cerevisiae deletion strains, locus YKL085W, strain MDH1 (second series), stronger effect = lower value 0.983 | S. cerevisiae deletion strains, locus YKL085W, strain MDH1, stronger effect = lower value 0.983 | S. cerevisiae deletion strains, locus YKL160W, strain elf1, stronger effect = lower value 0.973 | S. cerevisiae deletion strains, locus YKR001C, strain vps1, stronger effect = lower value 1 | S. cerevisiae deletion strains, locus YKR026C, strain gcn3, stronger effect = lower value 0.975 | S. cerevisiae deletion strains, locus YKR091W, strain srl3, stronger effect = lower value 0.976 | S. cerevisiae deletion strains, locus YLL001W, strain dnm1, stronger effect = lower value 0.972 | S. cerevisiae deletion strains, locus YLL026W, stronger effect = lower value 0.974 | S. cerevisiae deletion strains, locus YLL041C, strain sdh2, stronger effect = lower value 0.981 | S. cerevisiae deletion strains, locus YLR027C, strain aat2, stronger effect = lower value 0.965 | S. cerevisiae deletion strains, locus YLR039C, strain RIC1, stronger effect = lower value 1.03 | S. cerevisiae deletion strains, locus YLR058C, strain SHM2, stronger effect = lower value 0.989 | S. cerevisiae deletion strains, locus YLR102C, strain apc9, stronger effect = lower value 0.995 | S. cerevisiae deletion strains, locus YLR113W, strain HOG1, stronger effect = lower value 1.07 | S. cerevisiae deletion strains, locus YLR221C, strain rsa3, stronger effect = lower value 1.01 | S. cerevisiae deletion strains, locus YLR258W, strain gsy2, stronger effect = lower value 0.99 | S. cerevisiae deletion strains, locus YLR262C, strain YPT6 (second series), stronger effect = lower value 1.01 | S. cerevisiae deletion strains, locus YLR262C, strain YPT6, stronger effect = lower value 1.01 | S. cerevisiae deletion strains, locus YLR268W, strain sec22, stronger effect = lower value 1.03 | S. cerevisiae deletion strains, locus YLR320W, strain mms22, stronger effect = lower value 1.02 | S. cerevisiae deletion strains, locus YLR330W, strain CHS5, stronger effect = lower value 0.987 | S. cerevisiae deletion strains, locus YLR342W, strain FKS1 (second series), stronger effect = lower value 0.957 | S. cerevisiae deletion strains, locus YLR342W, strain FKS1, stronger effect = lower value 0.989 | S. cerevisiae deletion strains, locus YLR357W, strain rsc2, stronger effect = lower value 0.951 | S. cerevisiae deletion strains, locus YLR370C, strain arc18, stronger effect = lower value 0.987 | S. cerevisiae deletion strains, locus YLR371W, strain rom2, stronger effect = lower value 0.969 | S. cerevisiae deletion strains, locus YLR384C, strain iki3, stronger effect = lower value 1.01 | S. cerevisiae deletion strains, locus YLR418C, strain cdc73, stronger effect = lower value 0.983 | S. cerevisiae deletion strains, locus YML016C, strain PPZ1, stronger effect = lower value 0.984 | S. cerevisiae deletion strains, locus YML032C, strain rad52, stronger effect = lower value 0.963 | S. cerevisiae deletion strains, locus YML120C, strain ndi1, stronger effect = lower value 0.983 | S. cerevisiae deletion strains, locus YML124C, strain tub3, stronger effect = lower value 0.994 | S. cerevisiae deletion strains, locus YMR058W, strain fet3, stronger effect = lower value 0.981 | S. cerevisiae deletion strains, locus YMR078C, strain ctf18, stronger effect = lower value 0.984 | S. cerevisiae deletion strains, locus YMR125W, strain sto1, stronger effect = lower value 0.973 | S. cerevisiae deletion strains, locus YMR129W, stronger effect = lower value 0.988 | S. cerevisiae deletion strains, locus YMR205C, strain PFK2, stronger effect = lower value 0.965 | S. cerevisiae deletion strains, locus YMR223W, strain ubp8, stronger effect = lower value 0.972 | S. cerevisiae deletion strains, locus YMR231W, strain pep5, stronger effect = lower value 0.976 | S. cerevisiae deletion strains, locus YMR263W, strain SAP30, stronger effect = lower value 0.982 | S. cerevisiae deletion strains, locus YMR307W, strain GAS1, stronger effect = lower value 0.902 | S. cerevisiae deletion strains, locus YNL067W, strain RPL9B, stronger effect = lower value 0.988 | S. cerevisiae deletion strains, locus YNL071W, strain lat1, stronger effect = lower value 0.989 | S. cerevisiae deletion strains, locus YNL128W, strain TEP1, stronger effect = lower value 0.983 | S. cerevisiae deletion strains, locus YNL153C, strain GIM3, stronger effect = lower value 0.976 | S. cerevisiae deletion strains, locus YNL183C, strain NPR1, stronger effect = lower value 0.993 | S. cerevisiae deletion strains, locus YNL209W, strain ssb2, stronger effect = lower value 0.982 | S. cerevisiae deletion strains, locus YNL233W, strain BNI4, stronger effect = lower value 1 | S. cerevisiae deletion strains, locus YNL248C, strain rpa49, stronger effect = lower value 0.962 | S. cerevisiae deletion strains, locus YNL250W, strain rad50, stronger effect = lower value 0.961 | S. cerevisiae deletion strains, locus YNL271C, strain bni1, stronger effect = lower value 0.994 | S. cerevisiae deletion strains, locus YNL298W, strain CLA4, stronger effect = lower value 0.987 | S. cerevisiae deletion strains, locus YNL307C, strain MCK1, stronger effect = lower value 0.988 | S. cerevisiae deletion strains, locus YNL322C, strain KRE1 (second series), stronger effect = lower value 0.986 | S. cerevisiae deletion strains, locus YNL322C, strain KRE1, stronger effect = lower value 0.985 | S. cerevisiae deletion strains, locus YNR049C, strain mso1, stronger effect = lower value 0.978 | S. cerevisiae deletion strains, locus YNR052C, strain pop2, stronger effect = lower value 0.983 | S. cerevisiae deletion strains, locus YOL012C, strain htz1 1.5 | S. cerevisiae deletion strains, locus YOL147C, strain pex11, stronger effect = lower value 1.01 | S. cerevisiae deletion strains, locus YOR001W, strain rrp6, stronger effect = lower value 0.975 | S. cerevisiae deletion strains, locus YOR061W, strain CKA2, stronger effect = lower value 0.961 | S. cerevisiae deletion strains, locus YOR069W, strain VPS5, stronger effect = lower value 0.999 | S. cerevisiae deletion strains, locus YOR070C, strain gyp1, stronger effect = lower value 1 | S. cerevisiae deletion strains, locus YOR080W, strain dia2, stronger effect = lower value 0.99 | S. cerevisiae deletion strains, locus YOR083W, strain WHI5, stronger effect = lower value 0.975 | S. cerevisiae deletion strains, locus YOR106W, strain vam3, stronger effect = lower value 0.96 | S. cerevisiae deletion strains, locus YOR136W, strain idh2, stronger effect = lower value 0.991 | S. cerevisiae deletion strains, locus YOR144C, strain elg1, stronger effect = lower value 0.988 | S. cerevisiae deletion strains, locus YOR184W, strain ser1, stronger effect = lower value 0.985 | S. cerevisiae deletion strains, locus YOR231W, strain MKK1, stronger effect = lower value 1 | S. cerevisiae deletion strains, locus YOR265W, strain rbl2, stronger effect = lower value 0.974 | S. cerevisiae deletion strains, locus YOR270C, strain vph1, stronger effect = lower value 0.972 | S. cerevisiae deletion strains, locus YOR290C, strain snf2, stronger effect = lower value 0.934 | S. cerevisiae deletion strains, locus YOR316C, strain cot1, stronger effect = lower value 0.991 | S. cerevisiae deletion strains, locus YPL051W, strain arl3, stronger effect = lower value 0.99 | S. cerevisiae deletion strains, locus YPL055C, strain LGE1, stronger effect = lower value 0.953 | S. cerevisiae deletion strains, locus YPL078C, strain atp4, stronger effect = lower value 0.959 | S. cerevisiae deletion strains, locus YPL106C, strain sse1, stronger effect = lower value 0.985 | S. cerevisiae deletion strains, locus YPL240C, strain hsp82, stronger effect = lower value 0.989 | S. cerevisiae deletion strains, locus YPL256C, strain CLN2, stronger effect = lower value 0.978 | S. cerevisiae deletion strains, locus YPR119W, strain clb2, stronger effect = lower value 0.997 | S. cerevisiae deletion strains, locus YPR141C, strain kar3, stronger effect = lower value 0.986 | S. cerevisiae deletion strains, locus YPR163C, strain tif3, stronger effect = lower value 0.993 | S. cerevisiae deletion strains, locus YPR167C, strain met16, stronger effect = lower value 0.992 | S. cerevisiae deletion strains, strain wtn01, stronger effect = lower value 1.02 | S. cerevisiae strains, strain wild type, stronger effect = lower value 1
